Source: PubChem BioAssay AID651690 (Sanford-Burnham Center for Chemical Genomics, 2012)
This is one part of the list. The source made the active and inactive calls. Cut-off read from the data, not from the text of the source: active = inhibition mostly above about 32% (no sharp cut-off); inactive = mostly below about 29%.

Target: Sentrin-specific protease 1 (Homo sapiens) (UniProt Q9P0U3)
Assay: SENP1 SUMO protease blockers by rate readout – biochemical, kinetic FRET, single concentration, confirmation (AID 651690);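 note: 0% = DMSO with enzyme and 100% = no enzyme substrate only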
Conditions: recombinant SENP1, CyPet-SUMO1-YPet FRET kinetic cleavage; at 10 µM; hits give high values

Chain of Sentrin-specific protease 1 (Homo sapiens) (Q9P0U3 419-644 limits assumed): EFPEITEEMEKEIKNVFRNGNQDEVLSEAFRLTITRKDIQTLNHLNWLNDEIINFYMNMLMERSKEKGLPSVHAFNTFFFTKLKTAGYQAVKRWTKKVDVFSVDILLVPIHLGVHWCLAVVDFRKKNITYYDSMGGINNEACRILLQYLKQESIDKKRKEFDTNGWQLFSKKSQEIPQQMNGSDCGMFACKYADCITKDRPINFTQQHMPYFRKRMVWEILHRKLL

In the case of `COc1ccccc1N=Nc1c(O)[nH]c(=S)[nH]c1=O`, the inhibition is reported as 31.3% (inactive).
